In ChEMBL document CHEMBL1157539, “Thousands of chemical starting points for antimalarial lead identification” (Nature, 2010) one finds Inhibition data, which are given here for 40 compounds.

The test concerns Plasmodium falciparum. As to the kind of experiment: GSK_TCMDC: Inhibition of Plasmodium falciparum 3D7 in whole red blood cells, using parasite LDH activity as an index of growth. Test compounds present at 2uM. Format: functional.
Regarding `Cc1cccc2nc(-c3cccc(-c4cccc(NC(=O)c5cccnc5Cl)c4)c3)[nH]c12`, the Inhibition is 97%. `Cc1cc(N/N=C/c2cccc([N+](=O)[O-])c2)c2ccccc2n1`: the Inhibition is on record as 100%. The result for `O=C(Nc1cccc(C(F)(F)F)c1)c1cc([N+](=O)[O-])cc2cn[nH]c12` reads 100%; that for `CCc1ccc(NC(=O)c2ccc(CN3CCCN(Cc4cccc(O)c4)CC3)cc2)cc1.O=C(O)C(F)(F)F`, 100%; that for `Cl.O=[N+]([O-])c1cccc(-c2nc3cc(C4=NC5CCCCC5N4)ccc3[nH]2)c1` (stereo not given), 100%. In the case of `COc1ccc(CCNc2nc(N)c3cc(OC)c(OC)cc3n2)cc1.Cl` it was 100%; in that of `CCn1c(-c2nonc2N)nc2c(-c3cccc(Cl)c3)ncc(OCCCNCCc3c[nH]cn3)c21.O=C(O)C(F)(F)F`, 100%. In the case of `C=CCn1c(Sc2ccc(C#N)c([N+](=O)[O-])c2)nnc1-c1cccc(Cl)c1` it was 97%; in that of `CCCOc1cc(OCCC)cc(-c2ccc(C(=O)Nc3ccc4ccc(C)nc4c3)c(=O)[nH]2)c1`, 100%. Take `O=C(N[C@H]1CCN(Cc2ccc(OC3CCN(Cc4ccccc4)CC3)c(Br)c2)C1)c1ccc(Cl)c(Cl)c1.O=C(O)C(F)(F)F`: the Inhibition came to 100%. In the case of `COc1ccccc1-c1sccc1C(=O)NC1(c2cc(Cl)cc(Cl)c2)CCCC1` it was 88%; in that of `CCn1c(-c2nonc2N)nc2c(-c3cccc(NC(=O)Nc4cccc(Cl)c4)c3)ncc(OCCCN)c21.O=C(O)C(F)(F)F`, 91%; in that of `COC(=O)C(Cc1ccccc1)C(CSCc1ccc(OC)cc1)C(=O)N[C@@H](C(=O)OC(C)(C)C)c1ccc(C(C)(C)C)cc1` (stereo not given in full), 93%. In the case of `CCn1ccc2c(N3CCCS3(=O)=O)cc(C(=O)N[C@@H](Cc3ccccc3)[C@H](O)CNC(C)(C)CCCC(C)C)cc21` it was 97%. In the case of `CCC(N)(C#Cc1ccc(-c2c(C)[nH]c(C)c(Br)c2=O)cc1)CC` it was 97%; in that of `COc1ccc(C(=O)CCC(=O)N(CCSC(C)(C)C)Cc2ccc(-c3ccc(CNCCc4ccc(S(C)(=O)=O)cc4)cn3)cc2)cc1F.O=C(O)C(F)(F)F`, 98%; in that of `FC(F)(F)c1ccc(CSc2ccc3nnc(-c4ccccn4)n3n2)cc1`, 95%. For `COc1ccc2c(OC)c(CNCCCCCCNCc3ccc4cc(OC)ccc4c3OC)ccc2c1.CS(=O)(=O)O`, the Inhibition came out at 98%.

The compound `O=C(O)C(F)(F)F.O=C1CCCN1CCCNCc1cccc(-c2cccc(-c3nc4cc(F)ccc4[nH]3)c2)c1` yielded an Inhibition of 100%. In the case of `CCOc1cc2c(cc1OCC)C(c1cc(OC)c(O)cc1Cl)NCC2` (stereo not given) it was 100%; in that of `COCCNCc1cccc(-c2cc3nccc(Nc4ccc(Oc5ccccc5)cc4)c3cc2Cl)c1`, 99%; in that of `COc1ccc2ncc(F)c([C@H](O)CN3CCC(NCc4ccc5c(c4)NC(=O)CS5)CC3)c2c1.Cl`, 100%.

On to `O=C(NCC1CCC(C(=O)NCCc2ccc(Cl)c(Cl)c2)CC1)c1ccc(O)c(-c2ccc(Cl)c(Cl)c2)c1` (stereo not given), for which the Inhibition came out at 94%.

With `CC1CN(c2ccnc3ccc(Sc4ccc(Oc5ccccc5)cc4)cc23)CC(C)N1.Cl` (stereo not given), the Inhibition was found to be 100%.

`CC(C)N1CCN(C(=O)c2ccc(CNCCCN3CCN(c4cccc(Cl)c4Cl)CC3)s2)CC1.Cl`: the Inhibition was 100%. The result for `Clc1ncnc2ncn(Cc3cccc(Br)c3)c12` reads 91%. Take `CCCCNC(=O)[C@H](CC1CCCCC1)NC(=O)c1ccc(O)c(-c2ccc(Cl)c(Cl)c2)c1`: the Inhibition is 98%.

Compound `Fc1cccc(COc2ccc(Nc3ncnc4sc(C#CC5CCCCN5)cc34)cc2Cl)c1.O=C(O)C(F)(F)F` (stereo not given) yielded an Inhibition of 100%. On to `CNC(=S)NCc1cnc2ccccn12`, for which the Inhibition was found to be 97%. `N#Cc1ccc(N2CCN(Cc3ccc(-c4ccc(-c5nc6cc(C(F)(F)F)ccc6[nH]5)s4)cc3)CC2)nc1.O=C(O)C(F)(F)F` yielded an Inhibition of 100%. The result for `CC(Cc1ccc(NC(=O)c2ccc(CNCc3ccccc3)cc2)cc1)N(CCc1cccc(Cl)c1)C(=O)OC(C)(C)C` (stereo not given) reads 95%; that for `COc1ccc2nccc([C@@H](O)CN3CCC(NC(=O)/C=C/c4cccc(-c5ccccc5)c4)CC3)c2c1`, 98%.

Consider `Cc1cc(CNC(=O)c2ccc(-c3ccc(-c4nc5cc(C(F)(F)F)ccc5[nH]4)s3)cc2)on1`, for which the Inhibition turned out to be 93%. In the case of `CC(=O)c1ccccc1C(=O)N1CCOc2ccc(C(O)C(c3ccccc3)c3ccccc3)cc2C1` (stereo not given) it was 96%; in that of `CC(C)Nc1ccc(Nc2ccnc3cc4ccccc4cc23)cc1`, 100%.

`COc1ccc2c(NN=Cc3cccc(C)n3)ccnc2c1` registered an Inhibition of 96%. In the case of `COc1cc2c(cc1S(=O)(=O)c1ccc(NC(=O)c3ccc4ccccc4c3)cc1)CCN(C)CC2` it was 99%. The result for `CN(c1ccc2c(c1)nc(NCc1ccccc1)n2C)c1ccnc(Nc2ccc(CS(C)(=O)=O)cc2)n1.Cl` reads 94%; that for `N=C(N)NN=CC(=O)Nc1ccc(Cl)c(Cl)c1`, 97%. In the case of `COc1ccccc1C1CN(Cc2coc3ccccc3c2=O)Cc2ccccc2O1` (stereo not given) it was 87%.
